Experimental data from PubChem BioAssay (NCATS).
Active and inactive are the calls of the source. Calls come from the whole dose curve.

target: Guanidinoacetate N-methyltransferase (Homo sapiens) (UniProt Q14353); assay: Confirmatory Screen for Target Class Profiling of Small Molecule Inhibitors of Methyltransferases (AID 1745852); settings: MTase-Glo luminescence, SAH detection, recombinant enzyme; activity change, negative = inhibition: at 57.3 µM (top of the series) unless noted; series mostly up to 57.3 µM; for activity change, negative = inhibition: % is set by controls: 0 for no effect and ±100 for the full control effect
Potency is the fitted concentration of half-maximal effect.

SMILES	activity change, negative = inhibition	Potency	outcome
C=C1C(=O)OC[C@@H]1C/C=C(\C)CC1CC(C)C(=O)O1 (some centres not stated)	-0.246%		
CNCCC(c1cccs1)c1ccc(O)c2ccccc12 (configuration not stated)	2.71%		
CCN(CC)CCCCCCNc1cc(OC)cc2c(C)ccnc12	-0.864%		
CC12CCC3C1C(c1c(cc(O)c(C(=O)c4ccccc4)c1O)O2)C3(C)C (configuration not stated)		21.1 µM (active)	
C=C1C(=O)OC2CC(C)C(CCC(C)O)=CCC12 (configuration not stated)	-4.2%		
CN(C)c1ccc(NC(=O)NS(=O)(=O)c2ccc(Cl)cc2)cc1		27.1 µM (active)	
CC#C[C@@H](CC(=O)O)c1ccc(OCc2cccc(-c3ccc(C(F)(F)F)cc3)c2)cc1			inactive
COc1ccc2nc3n[nH]c(C)c3c(NCCOCCO)c2c1		27.1 µM (active)	
CC(=O)OC/C(=C/C(=O)O)CC[C@@H]1C(C=O)=CC[C@@H]2C(C)(C)CCC[C@@]12C	-3.55%		
N#CSc1cc(SC#N)c(N)nc1N		4.08 µM (active)	
CCc1c(Cl)c(O)c(Cl)c(O)c1C(=O)O[C@H]1[C@H](O)[C@H](OC)[C@H](OC/C2=C\C=C\C[C@H](O)/C(C)=C\[C@H](CC)[C@@H](O[C@@H]3OC(C)(C)[C@@H](OC(=O)C(C)C)[C@H](O)[C@@H]3O)/C(C)=C/C(C)=C/C[C@@H]([C@@H](C)O)OC2=O)O[C@@H]1C	-5.75% [at 29.8 µM]		
COc1ccc(CCN(C)CCCOc2nsc(-c3ccccc3)n2)cc1OC	-0.0909%		
CC1(C)CCC(C)(C)c2cc(C#Cc3ccc(C(=O)O)cc3)ccc21	0%		
COc1c2c(c(C)c3c1C(=O)OC3)O[C@@]1(C)C[C@@H](OC(C)=O)[C@]34O[C@](OC)(CC[C@]3(C)[C@H]1C2)OC4(C)C	2.06% [at 29.8 µM]		
CCCCCCCOc1cc2c(cc1/C(C)=C/c1ccc(C(=O)O)cc1)C(C)(C)CCS2(=O)=O		27.1 µM (active)	
CC1(CO)CC(O)[C@]2(C(=O)O)CCC34CC3(C=CC3[C@]5(C)C(CC[C@]34C)C(C)(CO)[C@@H](O)[C@H](O)[C@@H]5O)C2C1 (some centres not stated)	-5.29% [at 29.8 µM]		
C=C1C(=O)O[C@@H]2C=C(COC(C)=O)CC/C=C(\CO)CC[C@@H]12	2.22%		
C=C1C(OC2OC(CO)C(O)C(O)C2O)CC2C(C)(C)C(O)CCC2(C)C1CC/C(C)=C\COC(=O)CC(=O)O (configuration not stated)	0% [at 19.1 µM]		
N#Cc1ccc(N2N=C3c4ccc(C(=O)O)cc4CC[C@@H]3[C@@H]2C2CCCC2)cc1Cl	-0.344%		

target: Nicotinamide N-methyltransferase (Homo sapiens) (UniProt P40261); assay: as above; settings: MTase-Glo luminescence, SAH detection, recombinant enzyme; measured here: NNMT max response; stronger effect = lower value
Sequence (P40261 whole entry, looked up): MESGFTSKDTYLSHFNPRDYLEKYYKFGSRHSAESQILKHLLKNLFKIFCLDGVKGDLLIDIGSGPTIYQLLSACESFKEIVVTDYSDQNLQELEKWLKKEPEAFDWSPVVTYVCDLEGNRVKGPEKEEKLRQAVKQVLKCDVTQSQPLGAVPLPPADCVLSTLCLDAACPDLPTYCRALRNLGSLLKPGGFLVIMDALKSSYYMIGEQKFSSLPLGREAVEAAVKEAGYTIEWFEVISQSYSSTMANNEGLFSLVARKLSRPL

SMILES	activity
C=C1C(=O)OC[C@@H]1C/C=C(\C)CC1CC(C)C(=O)O1 (some centres not stated)	0.776%
CNCCC(c1cccs1)c1ccc(O)c2ccccc12 (configuration not stated)	-7.38%
CCN(CC)CCCCCCNc1cc(OC)cc2c(C)ccnc12	0.614%
CC12CCC3C1C(c1c(cc(O)c(C(=O)c4ccccc4)c1O)O2)C3(C)C (configuration not stated)	-25.6%
C=C1C(=O)OC2CC(C)C(CCC(C)O)=CCC12 (configuration not stated)	-3.12%
CN(C)c1ccc(NC(=O)NS(=O)(=O)c2ccc(Cl)cc2)cc1	-25%
CC#C[C@@H](CC(=O)O)c1ccc(OCc2cccc(-c3ccc(C(F)(F)F)cc3)c2)cc1	-23.8%
COc1ccc2nc3n[nH]c(C)c3c(NCCOCCO)c2c1	-38.5%
CC(=O)OC/C(=C/C(=O)O)CC[C@@H]1C(C=O)=CC[C@@H]2C(C)(C)CCC[C@@]12C	-14%
N#CSc1cc(SC#N)c(N)nc1N	-72%
CCc1c(Cl)c(O)c(Cl)c(O)c1C(=O)O[C@H]1[C@H](O)[C@H](OC)[C@H](OC/C2=C\C=C\C[C@H](O)/C(C)=C\[C@H](CC)[C@@H](O[C@@H]3OC(C)(C)[C@@H](OC(=O)C(C)C)[C@H](O)[C@@H]3O)/C(C)=C/C(C)=C/C[C@@H]([C@@H](C)O)OC2=O)O[C@@H]1C	-8.66%
COc1ccc(CCN(C)CCCOc2nsc(-c3ccccc3)n2)cc1OC	-34.1%
CC1(C)CCC(C)(C)c2cc(C#Cc3ccc(C(=O)O)cc3)ccc21	-63%
COc1c2c(c(C)c3c1C(=O)OC3)O[C@@]1(C)C[C@@H](OC(C)=O)[C@]34O[C@](OC)(CC[C@]3(C)[C@H]1C2)OC4(C)C	-50.2%
CCCCCCCOc1cc2c(cc1/C(C)=C/c1ccc(C(=O)O)cc1)C(C)(C)CCS2(=O)=O	-71.1%
CC1(CO)CC(O)[C@]2(C(=O)O)CCC34CC3(C=CC3[C@]5(C)C(CC[C@]34C)C(C)(CO)[C@@H](O)[C@H](O)[C@@H]5O)C2C1 (some centres not stated)	-2.18%
C=C1C(=O)O[C@@H]2C=C(COC(C)=O)CC/C=C(\CO)CC[C@@H]12	2.08%
C=C1C(OC2OC(CO)C(O)C(O)C2O)CC2C(C)(C)C(O)CCC2(C)C1CC/C(C)=C\COC(=O)CC(=O)O (configuration not stated)	0%
N#Cc1ccc(N2N=C3c4ccc(C(=O)O)cc4CC[C@@H]3[C@@H]2C2CCCC2)cc1Cl	-82.8%

target: Phenylethanolamine N-methyltransferase (Homo sapiens) (UniProt P11086); assay: as above; settings: MTase-Glo luminescence, SAH detection, recombinant enzyme; measured here: PNMT max response; stronger effect = lower value
Sequence (P11086 whole entry, looked up): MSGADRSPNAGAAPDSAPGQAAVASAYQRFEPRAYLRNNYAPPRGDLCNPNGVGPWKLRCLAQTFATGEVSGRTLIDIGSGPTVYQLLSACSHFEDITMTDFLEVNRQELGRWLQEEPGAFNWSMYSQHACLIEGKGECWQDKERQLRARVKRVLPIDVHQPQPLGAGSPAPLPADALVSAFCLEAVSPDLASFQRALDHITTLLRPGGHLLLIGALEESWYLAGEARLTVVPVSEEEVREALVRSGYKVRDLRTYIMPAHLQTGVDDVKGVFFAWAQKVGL

SMILES	activity
C=C1C(=O)OC[C@@H]1C/C=C(\C)CC1CC(C)C(=O)O1 (some centres not stated)	0.671%
CNCCC(c1cccs1)c1ccc(O)c2ccccc12 (configuration not stated)	-1.78%
CCN(CC)CCCCCCNc1cc(OC)cc2c(C)ccnc12	2.1%
CC12CCC3C1C(c1c(cc(O)c(C(=O)c4ccccc4)c1O)O2)C3(C)C (configuration not stated)	-30.9%
C=C1C(=O)OC2CC(C)C(CCC(C)O)=CCC12 (configuration not stated)	-3.4%
CN(C)c1ccc(NC(=O)NS(=O)(=O)c2ccc(Cl)cc2)cc1	-83.5%
CC#C[C@@H](CC(=O)O)c1ccc(OCc2cccc(-c3ccc(C(F)(F)F)cc3)c2)cc1	3.83%
COc1ccc2nc3n[nH]c(C)c3c(NCCOCCO)c2c1	-54.6%
CC(=O)OC/C(=C/C(=O)O)CC[C@@H]1C(C=O)=CC[C@@H]2C(C)(C)CCC[C@@]12C	-7.72%
N#CSc1cc(SC#N)c(N)nc1N	-48.1%
CCc1c(Cl)c(O)c(Cl)c(O)c1C(=O)O[C@H]1[C@H](O)[C@H](OC)[C@H](OC/C2=C\C=C\C[C@H](O)/C(C)=C\[C@H](CC)[C@@H](O[C@@H]3OC(C)(C)[C@@H](OC(=O)C(C)C)[C@H](O)[C@@H]3O)/C(C)=C/C(C)=C/C[C@@H]([C@@H](C)O)OC2=O)O[C@@H]1C	-8.05%
COc1ccc(CCN(C)CCCOc2nsc(-c3ccccc3)n2)cc1OC	-10.5%
CC1(C)CCC(C)(C)c2cc(C#Cc3ccc(C(=O)O)cc3)ccc21	-5.22%
COc1c2c(c(C)c3c1C(=O)OC3)O[C@@]1(C)C[C@@H](OC(C)=O)[C@]34O[C@](OC)(CC[C@]3(C)[C@H]1C2)OC4(C)C	-7.63%
CCCCCCCOc1cc2c(cc1/C(C)=C/c1ccc(C(=O)O)cc1)C(C)(C)CCS2(=O)=O	-11.4%
CC1(CO)CC(O)[C@]2(C(=O)O)CCC34CC3(C=CC3[C@]5(C)C(CC[C@]34C)C(C)(CO)[C@@H](O)[C@H](O)[C@@H]5O)C2C1 (some centres not stated)	-2.96%
C=C1C(=O)O[C@@H]2C=C(COC(C)=O)CC/C=C(\CO)CC[C@@H]12	0.0072%
C=C1C(OC2OC(CO)C(O)C(O)C2O)CC2C(C)(C)C(O)CCC2(C)C1CC/C(C)=C\COC(=O)CC(=O)O (configuration not stated)	2.99%
N#Cc1ccc(N2N=C3c4ccc(C(=O)O)cc4CC[C@@H]3[C@@H]2C2CCCC2)cc1Cl	0.228%
